Test results as given in PubChem BioAssay AID651558 (National Center for Advancing Translational Sciences (NCATS), 2012).
Out of some 1,200 compounds screened, about 480 (40%) were called active. Not shown: some 29% with an inconclusive outcome. Some of the results follow. Values without a mark were called inactive. Calls follow the shape of the dose curve; as a rule, active = well fitted inhibition curve with a large enough effect; inconclusive = small, poorly fitted or top-dose-only effect; inactive = no such curve, though single readings can be large or run the other way.

experiment: qHTS Assay to Find Inhibitors of Chronic Active B-Cell Receptor Signaling: Hit Validation in Primary Screen; details: ABC-DLBCL IkB-luc/CBR ratio luminescence, 4 h; series mostly up to 46.1 µM; activity change, negative = inhibition: at the top concentration; also: nearly all actives have a fitted effect of over 75% in size
Source text: Diffuse large B-cell lymphoma (DLBCL) is the most common category of non-Hodgkin lymphoma, with ~20,000 new cases per year in the United States. DLBCL should be regarded as a collection of different neoplasms. Microarray gene expression analysis has defined two principal types of DLBCL, named for their similarity to normal B cell stages or activation states: a germinal center B-cell (GCB) type, and an activated B-cell (ABC) type. In ABC-DLBCL, a constitutive high-level activity of the NF-kappaB family of transcription factors has been observed (1) and NF-kappaB target genes are more highly expressed in ABC primary tumors than in GCB tumors. Functional studies have shown a constitutive high-level activity of the IkappaB (inhibitor of kappa-B) kinase (IKK) complex. […] Further analysis of DLBCL primary tumors for NF-kappaB target gene expression imply that although CARD11 is required for constitutive IKK activity in all ABC-DLBCL lines, mutations in CARD11 may be the root cause of IKK activation only in lines or tumors with such mutations. In other words, CARD11 mutations may explain NF-kappaB activation in only 10% of ABC-DLBCL cases. […] This process has been termed 'chronic active BCR signaling' (CABS). The goal of this screen is to find small-molecule inhibitors of the CABS pathway found in ABC-DLBCL lines using a cell-based assay that measures IkappaBalpa stability, which has already been extensively validated in the OCI-Ly3 line (PubChem AID:445; REF: 4). […] A cell-sensor assay for I-kappa-B-alpha stabilization has been developed. The assay uses green (CBG68) and red (CBR) emitting beetle luciferases [Chroma-GloTM developed by Promega Corp.] where the green luciferase is fused to IkappaBalpha and the red luciferase is present in its native state. Both luciferase genes are stably present in the TMD8 human ABC DLBCL cell line, but their expression is under the control of tetracycline-inducible promoters. Following the addition of doxycycline to induce expression of the luciferases, the green luminescence in control cultures rises only slowly because the CBG fusion partner IkappaBalpha is targeted by IKK activity for rapid degradation. In contrast, green luminescence rises rapidly in the presence of proteasome inhibitors or IKK inhibitors. The rise in red luminescence of CBR is not affected by proteasome or IKK inhibitors, and serves as normalization for cell number and nonspecific effects. Compounds were screened as a concentration-titration series that ranged from 46 uM to 3 nM. NIH Molecular Libraries Probe Production Network [MLPCN] NIH Chemical Genomics Center [NCGC] MLPCN Grant: R03 DA031086 PI Name: Dr. R. Eric Davis
Cells were seeded in 1536-well plates at 5000 cells/4uL in IMDM medium containing 0.5% FBS, w/o phenol red, 1% penicillin/streptomycin. Then, 23 nL of compounds or DMSO were delivered to each well using a pin tool. One uL 20ng/ml doxycycline was then dispensed into white solid 1536-well plates and the plates were incubated at 37C/5% C02 in a cell incubator for 4 hrs. Then 4 uL luminescent substrate mix (in-house prepared: 150 mM Tris-Cl, pH 7.6, 3 mM MgCl2, 1% Triton X-100, 5 mM DTT, 0.2 mM CoA, 0.15 mM ATP, 5 mM D-luciferin, final concentrations) was added to each well. The plate was incubated at r.t. for 10-15 min. The plates were measured on a ViewLux plate reader for green luminescence (540/20 nm filter) and red luminescence (618/8 nm filter). The green and red luminescent signals were corrected for red and green luminescence filter overlap using previously determined filter calibration constants (determined using the procedure outlined in the Promega Technical Manual; REF 4). The %Activity was determined from the ratio of corrected green/red luminescent values. MG132 were used as control. Green luminescent and ratio %Activity was determined by normalizing to the difference in signal between basal cells (0% Activity) and cells incubated with 10 uM of the proteasome inhibitor MG-132 (100% Activity). […]
% is scaled to controls: 0 for no effect and ±100 for the full control effect; potency is read from the fitted curve at half-maximal effect.

SMILES | Potency | activity change, negative = inhibition [%]
N#CC1=C(S)N(c2ccc(F)cc2)C(c2ccco2)NC1=O (configuration not stated) |  | 46.1
CCc1ccccc1NC(=S)N=Nc1c(O)n(C)c2ccc(S(=O)(=O)N3CCOCC3)cc12 |  | 26.3
COc1ccccc1-c1nnc(Nc2nc3c(OC)cccc3s2)o1 | 0.366 µM (active) | 
COc1cc(NC(=S)NC(=O)c2ccccc2F)ccc1NC(=O)c1ccco1 |  | 41.4
Cc1ccc(NS(=O)(=O)c2cc(-c3n[nH]c(=O)c4ccccc34)ccc2C)cc1 | 18.4 µM (active) | 
O=C(NCC(=O)N1CCCC(C(F)(F)F)C1)c1ccc(Oc2ccccc2)cc1 (configuration not stated) |  | -6.27
Cc1ccc(C(=O)Nc2ncc(Cc3ccc(SC(F)F)cc3)s2)cc1 | 1.3 µM (active) | 
CCC1=Nc2cc(C(=O)NCCCOC(C)C)ccc2Sc2ccc(C)cc21 | 2.59 µM (active) | 
CCCn1nnc(NC(=S)NC(=O)Cc2ccccc2)n1 |  | -4.95
CC(NC(=O)c1ccc(S(=O)(=O)NCc2ccco2)cc1)c1ccc(F)cc1 (configuration not stated) |  | -8.65
O=C(Nc1ccc([N+](=O)[O-])cc1)Nc1ccon1 | 8.2 µM (active) | 
Clc1ccc2nc(-c3ccccc3)nc(C(Cl)Cl)c2c1 | 4.61 µM (active) | 
S=c1nc2ccccc2c2nc(-c3ccccc3Cl)[nH]n12 |  | 44.2
Cc1ccc(CNC(=O)Cc2ccc(-n3c(=O)[nH]c4ccsc4c3=O)cc2)cc1 | 4.11 µM (active) | 
Cc1ccc2nc(NC(=O)c3ccccn3)sc2c1 | 1.16 µM (active) | 
Cc1onc(-c2ccccc2)c1-c1nc2cc(Cl)ccc2c(=O)o1 | 2.31 µM (active) | 

SMILES | Potency | activity change, negative = inhibition [%]
CCC(C)NC(=O)c1ccccc1NC(=O)c1ccc(CSc2ccccc2)cc1 (configuration not stated) |  | 39.9
Cc1cc(C)cc(C(=O)N2CC(=O)Nc3ccccc32)c1 | 3.66 µM (active) | 
COc1ccccc1NC(=O)N1CCC(c2nc3cc(C)c(C)cc3[nH]2)CC1 | 5.17 µM (active) | 
COc1ccc2nc(NC(=S)NC(=O)c3ccco3)sc2c1 |  | 0.56
Cc1ccc(N(C)S(=O)(=O)c2ccc(-c3cnc(C4CC4)o3)cc2)cc1 | 5.8 µM (active) | 
COc1ccc(NS(=O)(=O)c2cc(NC(=O)CNC(=O)c3cccc(OC)c3)ccc2C)cc1 |  | 48.4
Cc1cc(C)c2ccc(/C=N/O)nc2c1O |  | -9.13
COc1cccc(N2CCN(C(=O)c3ccc(CS(=O)c4ccc(Cl)cc4)o3)CC2)c1 (configuration not stated) | 23.1 µM (active) | 
S=C(Nc1ccccn1)c1ccccn1 |  | -24
CCc1ccc(CCC(=O)Nc2sc3c(c2C#N)CCCC3)o1 | 5.8 µM (active) | 
Cc1ccc(CCC(=O)Nc2ncc(Cc3cc(Cl)ccc3Cl)s2)o1 | 1.3 µM (active) | 
O=C(c1ccc(Br)cc1)c1cc([N+](=O)[O-])ccc1N1CCCCC1 | 2.31 µM (active) | 
C[C@]12CC[C@H]3C(=CCc4cc(O)ccc43)[C@@H]1CCC2=O |  | -23.1
CCN(c1cccc(C)c1)S(=O)(=O)c1ccc(-c2cc(C)no2)s1 | 16.4 µM (active) | 
Cc1ccc(C(=O)c2cc([N+](=O)[O-])ccc2N2CCOCC2)c(C)c1 | 4.61 µM (active) | 
O=C(O)CCCN1C(=O)/C(=C\c2ccccc2OCc2ccccc2)SC1=S | 7.31 µM (active) | 
